Assay results from PubChem BioAssay (Tox21).
Results filed as inconclusive are left out. Activity calls are given as the source filed them. Unless noted, calls follow the shape of the dose curve; as a rule, active = well fitted curve in the direction sought with a large enough effect in the repeat runs; inconclusive = weak or mixed curves; inactive = no such curve, though single readings can be large; an effect the other way counts as inactive or inconclusive.

Assays:
[1] = qHTS assay for small molecules that induce genotoxicity in human embryonic kidney cells expressing luciferase-tagged ATAD5 (AID 651632); also: nearly all actives have a fitted effect of over 15% in size
Summary of the method: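 Luminescence read-out: after 16 hr compound exposure at 37C, ATAD5-luciferase HEK293T cells received Amplite, 30 min RT, then CCD imaging. A rise in signal marks genotoxic stress.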

[2] = qHTS assay for small molecule agonists of the p53 signaling pathway - cell viability (AID 651633; calls by dose curve; also: nearly all actives have a fitted effect of over 30% in size; also: potency is read from the fitted curve at half-maximal effect)
Summary of the method: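 p53RE-bla cells, seeded at 4,000 per well and rested 5 h at 37 C/5% CO2, received compounds in DMSO for 16 h at 37 C. CellTiter-Glo was then added, and luminescence was read after 30 min at room temperature to gauge cytotoxicity.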

[3] = qHTS assay for small molecules that induce genotoxicity in human embryonic kidney cells expressing luciferase-tagged ATAD5 - cell viability (AID 651634; calls by dose curve; also: nearly all actives have a fitted effect of over 25% in size; also: potency is read from the fitted curve at half-maximal effect)
Summary of the method: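 HEK293T ATAD5-luc cells, 2,000/well; compound 15.5 hr, 37C/5% CO2; CellTiter-Fluor 30 min, 37C; fluorescence read.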

[4] = qHTS assay for small molecule disruptors of the mitochondrial membrane potential - cell viability (AID 720634; calls by dose curve;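 also: human HepG2 liver cancer cells; series mostly up to about 83 µM; nearly all actives have a fitted effect of over 20% in size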)
Summary of the method: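 Luminescence from CellTiter-Glo (ATP content) gave viability in HepG2 cells, read in the same wells as the MMP dye assay after 1 hr compound exposure at 37 C.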

[5] = qHTS assay for small molecule disruptors of the mitochondrial membrane potential (AID 720635); also: potency is read from the fitted curve at half-maximal effect
Summary of the method: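 HepG2 cells (2,000/well) attached overnight at 37C, then took compound for 1 hr at 37C, 5% CO2. Mito-MPS dye was added for 30 min; fluorescence was read at 490/535 nm (monomers) and 540/590 nm (aggregates).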

[6] = qHTS assay to test for compound auto fluorescence at 590 nm (red) in HepG2 cells (AID 720674)
Summary of the method: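 Intrinsic compound fluorescence in the red window (Ex/Em 540/590 nm) is measured in attached HepG2 cells exposed for 1 hr, DMSO vehicle as baseline, benchmarked to Rose Bengal sodium.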

[7] = qHTS assay to test for compound auto fluorescence at 535 nm (green) in HepG2 cells (AID 720675)
[8] = qHTS assay to test for compound auto fluorescence at 460 nm (blue) in HEK293 cells (AID 720678)
Summary of the method: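 Blue read-out at excitation 405 nm and emission 460 nm follows overnight compound exposure of HEK293 cells at 37C in 5% CO2. Activity is given as auto fluorescence equivalency to triamterene.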

[9] = qHTS assay to test for compound auto fluorescence at 590 nm (red) in HEK293 cells (AID 720679)
Summary of the method: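 Red channel, Ex/Em 540/590nm; signal expressed as equivalency to Rose Bengal sodium. HEK293, 2,000 cells/well, 10% dialyzed FBS; 23 nL compound pinned after 4-5 hr attachment; overnight 37C/5% CO2 before reading.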

[10] = qHTS assay to test for compound auto fluorescence at 535 nm (green) in HEK293 cells (AID 720680)
[11] = qHTS assay to test for compound auto fluorescence at 460 nm (blue) in HEK293 cell free culture (AID 720681)
Summary of the method: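 Test compounds were pinned into cell-free culture medium (DMEM with 10% FBS) and fluorescence was read directly at Ex/Em 405/460 nm. Signals were expressed as fluorescence equivalents of triamterene, with DMSO vehicle as control.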

[12] = qHTS assay to test for compound auto fluorescence at 535 nm (green) in HEK293 cell free culture (AID 720682)
Summary of the method: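 Fluorescein serves as the green reference fluorophore; each compound's intrinsic emission at 535 nm (excitation 485 nm) is reported as an equivalent amount of that dye, measured in serum-containing DMEM without cells.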

[13] = qHTS assay to test for compound auto fluorescence at 590 nm (red) in HEK293 cell free culture (AID 720683)
Summary of the method: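 Tox21 10K library compounds were pinned into cell-free DMEM with 10% FBS and fluorescence was read at excitation 540 nm. Activity is expressed as Rose Bengal sodium equivalency.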

[14] = qHTS assay to test for compound auto fluorescence at 590 nm (red) in HepG2 cell free culture (AID 720684)
Summary of the method: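 Ex 540 / Em 590 nm read of compound in cell-free MEM (10% FBS). Rose Bengal sodium reference.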

[15] = qHTS assay to test for compound auto fluorescence at 460 nm (blue) in HepG2 cell free culture (AID 720685)
Summary of the method: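 Cell-free plates of MEM plus 10% FBS received 23 nL compound or DMSO vehicle; blue-channel (405/460 nm) intensity scored against triamterene as reference fluorophore.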

[16] = qHTS assay to test for compound auto fluorescence at 535 nm (green) in HepG2 cell free culture (AID 720686)
[17] = qHTS assay to test for compound auto fluorescence at 460 nm (blue) in HepG2 cells (AID 720687)
Summary of the method: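 Cells (2,000/well in MEM with 10% FBS) attached overnight at 37 C, then were exposed to compound or DMSO for 1 hr at 37 C, 5% CO2. Fluorescence read at Ex/Em 405/460 nm, expressed as triamterene-equivalent signal.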

[18] = molecular target: Glucocorticoid receptor (Homo sapiens) (UniProt P04150); assay: qHTS assay to identify small molecule agonists of the glucocorticoid receptor (GR) signaling pathway (AID 720691; active = well fitted activation curve with a large enough effect in the signal ratio in the repeat runs, not every such curve was filed as active; the % refers to the signal ratio)
Summary of the method: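 HeLa GR-bla reporter line; cells pre-incubated 4 h, compound in DMSO 18 h at 37 C; LiveBLAzer B/G FRET substrate 2 h RT; fluorescence intensity read-out.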

[19] = molecular target: Glucocorticoid receptor (Homo sapiens) (UniProt P04150); assay: qHTS assay to identify small molecule antagonists of the glucocorticoid receptor (GR) signaling pathway (AID 720692; active = well fitted inhibition curve with a large enough effect in the signal ratio in the repeat runs, not every such curve was filed as active; the % refers to the signal ratio; also: potency is read from the fitted curve at half-maximal effect)
Summary of the method: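 Read-out: beta-lactamase FRET substrate fluorescence, 2 h at room temperature, in HeLa cells stably carrying a GRE-driven bla reporter. Compounds were co-incubated with 5 nM dexamethasone agonist (final) for 18 h at 37 C.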
% is scaled to controls: 0 for no effect and ±100 for the full control effect.

Sequence of Glucocorticoid receptor (Homo sapiens) (P04150 whole entry, looked up): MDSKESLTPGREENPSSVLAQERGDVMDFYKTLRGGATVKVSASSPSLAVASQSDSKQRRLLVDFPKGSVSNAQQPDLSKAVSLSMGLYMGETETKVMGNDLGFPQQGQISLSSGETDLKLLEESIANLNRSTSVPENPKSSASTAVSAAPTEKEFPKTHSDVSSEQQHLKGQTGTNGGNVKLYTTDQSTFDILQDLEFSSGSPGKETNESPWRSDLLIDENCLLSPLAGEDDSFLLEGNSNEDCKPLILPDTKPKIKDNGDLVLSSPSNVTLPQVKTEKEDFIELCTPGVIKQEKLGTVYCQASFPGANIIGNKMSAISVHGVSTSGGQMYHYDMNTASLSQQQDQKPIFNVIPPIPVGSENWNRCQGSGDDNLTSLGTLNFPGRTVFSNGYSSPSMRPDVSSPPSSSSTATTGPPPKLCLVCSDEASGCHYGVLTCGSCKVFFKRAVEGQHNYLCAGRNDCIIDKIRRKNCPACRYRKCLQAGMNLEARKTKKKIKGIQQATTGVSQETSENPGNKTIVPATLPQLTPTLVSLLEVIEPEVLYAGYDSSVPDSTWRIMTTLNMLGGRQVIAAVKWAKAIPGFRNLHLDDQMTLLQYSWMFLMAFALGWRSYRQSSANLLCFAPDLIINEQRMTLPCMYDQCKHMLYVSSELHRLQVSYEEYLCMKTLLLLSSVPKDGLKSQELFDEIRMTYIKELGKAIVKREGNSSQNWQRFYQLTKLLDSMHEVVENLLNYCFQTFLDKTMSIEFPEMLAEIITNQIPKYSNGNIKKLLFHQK

COc1ncnc(NS(=O)(=O)c2ccc(N)cc2)c1OC
inactive: Potency [1] | Potency [2] | Potency [3] | Potency [4] | Potency [5] | outcome [6] | outcome [7] | Potency [8] | outcome [9] | outcome [10] | Potency [11] | outcome [12] | outcome [13] | outcome [14] | Potency [15] | outcome [16] | Potency [17]

CN(C)CCC=C1c2ccccc2C=Cc2ccccc21
inactive: Potency [1] | Potency [2] | Potency [3] | Potency [4] | outcome [6] | outcome [7] | Potency [8] | outcome [9] | outcome [10] | Potency [11] | outcome [12] | outcome [13] | outcome [14] | Potency [15] | outcome [16] | Potency [18]

CCC(C)(C)OC
inactive: Potency [1] | Potency [2] | Potency [3] | Potency [4] | Potency [5] | outcome [6] | outcome [7] | Potency [8] | outcome [9] | outcome [10] | Potency [11] | outcome [12] | outcome [13] | outcome [14] | Potency [15] | outcome [16] | Potency [17] | Potency [18]

Oc1cccc(Nc2ccccc2)c1
inactive: Potency [1] | Potency [2] | Potency [3] | Potency [4] | outcome [6] | outcome [7] | Potency [8] | outcome [9] | outcome [10] | Potency [11] | outcome [12] | outcome [13] | Potency [15] | outcome [16] | Potency [17] | Potency [18]
active: Potency [5] 25.4 µM

CC1=C(Br)C(=O)C(Br)=C/C1=C(/c1ccccc1S(=O)(=O)O)c1cc(Br)c(O)c(Br)c1C
active: Potency [3] 37 µM
inactive: Potency [1] | Potency [2] | Potency [4] | outcome [6] | outcome [7] | Potency [8] | outcome [9] | outcome [10] | Potency [11] | outcome [12] | outcome [13] | outcome [14] | Potency [15] | outcome [16] | Potency [17] | Potency [18] | Potency [19]

CN1C(C(=O)Nc2ccccn2)=C(O)c2sccc2S1(=O)=O
active: Potency [5] 7.17 µM
inactive: Potency [1] | Potency [2] | Potency [3] | Potency [4] | fluorescence, relative to Rose Bengal [6] -0.263% [at 18.6 µM] | fluorescence, % of fluorescein control [7] 0.0319% [at 18.6 µM] | fluorescence, % of triamterene [8] 0.367% [at 18.6 µM] | fluorescence, % of fluorescent control [9] 0.192% [at 18.6 µM] | fluorescence, % of fluorescein [10] -0.0339% [at 18.6 µM] | fluorescence, % of fluorescent control [11] 2.91% [at 18.6 µM] | activity change [12] -0.011% [at 18.6 µM] | fluorescence, % of fluorescent control [13] 0.306% [at 18.6 µM] | fluorescence, % of Rose Bengal [14] -0.0396% [at 18.6 µM] | fluorescence, % of fluorescent control [15] 0.579% [at 18.6 µM] | fluorescence, % of fluorescein control [16] -0.0069% [at 18.6 µM] | fluorescence, % of fluorescent control [17] 0.333% [at 18.6 µM] | Potency [18]

Oc1ccc(Cl)c2cccnc12
inactive: Potency [1] | Potency [2] | Potency [3] | Potency [4] | outcome [6] | outcome [7] | Potency [8] | outcome [9] | outcome [10] | Potency [11] | outcome [12] | outcome [13] | outcome [14] | Potency [15] | outcome [16] | Potency [17] | Potency [18]
active: Potency [5] 11.9 µM

CN(C)CCN1C(=O)c2ccccc2N(C)c2ccccc21
inactive: Potency [1] | Potency [2] | Potency [3] | Potency [4] | outcome [6] | outcome [7] | Potency [8] | outcome [9] | outcome [10] | Potency [11] | outcome [12] | outcome [13] | outcome [14] | Potency [15]

C[C@H]1c2cccc(O)c2C(O)=C2C(=O)[C@]3(O)C(O)=C(C(N)=O)C(=O)[C@@H](N(C)C)[C@@H]3[C@@H](O)[C@@H]21
inactive: Potency [1] | Potency [2] | Potency [3] | Potency [4] | outcome [6] | outcome [7] | Potency [8] | outcome [9] | outcome [10] | Potency [11] | outcome [12] | outcome [13] | outcome [14] | Potency [15] | outcome [16] | Potency [17] | Potency [18]

CCc1ccccc1
inactive: Potency [1] | Potency [2] | Potency [3] | Potency [4] | Potency [5] | outcome [6] | outcome [7] | Potency [8] | outcome [9] | outcome [10] | Potency [11] | outcome [12] | outcome [13] | outcome [14] | Potency [15] | outcome [16] | Potency [17] | Potency [18] | Potency [19]

O=C(Nc1cccc2c(=O)cc(-c3nn[nH]n3)oc12)c1ccc(OCCCCc2ccccc2)cc1
inactive: Potency [1] | Potency [2] | Potency [3] | Potency [4] | outcome [6] | outcome [7] | Potency [8] | outcome [9] | outcome [10] | Potency [11] | outcome [12] | outcome [13] | outcome [14] | Potency [15] | outcome [16] | Potency [17]

C=CC(C)(CCC=C(C)C)OC(=O)CC(C)C (configuration not stated)
inactive: Potency [1] | Potency [2] | Potency [3] | Potency [4] | Potency [5] | outcome [6] | outcome [7] | Potency [8] | outcome [9] | outcome [10] | Potency [11] | outcome [12] | outcome [13] | outcome [14] | Potency [15] | Potency [18] | Potency [19]

CCCCCCCCCCCCCCN(CCO)CCO
active: Potency [2] 48.6 µM | Potency [19] 19.5 µM
inactive: Potency [1] | Potency [3] | Potency [4] | outcome [6] | outcome [7] | Potency [8] | outcome [9] | outcome [10] | Potency [11] | outcome [12] | outcome [13] | outcome [14] | Potency [15] | outcome [16] | Potency [17]
